# Bioassay records deposited in PubChem by several laboratories.
# This is a sample that favours compounds with a hit; in the whole collection about 4.1% have one here.
# MRP reversal = MRP-mediated drug resistance reversal; H69AR cells + 2 uM doxorubicin, CellTiter-Glo, 72 h; differential viability (reversal), % at 10 µM; 0.04% of 85,000 active; AID 602;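 active = viability drop by adding the cancer drug above about 55%, with treated viability meeting a 40% cutoff, limit read from the data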;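 also: viability without doxorubicin minus viability with 2 µM doxorubicin for each compound; larger differential means the compound sensitizes cells more to doxorubicin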
# CD11b adhes enh = enhancers of human CD11b/CD18 binding to fibrinogen; AID 1499; K562 CD11b/CD18 adhesion to fibrinogen, ATPlite luminescence; activation, % at 10 µM; 0.07% of 93,000 active; P05107+P11215;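 active = 10 µM primary screen giving 50% or more activity, confirmed by 40% or more on retest at that dose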
# Target sequence (P05107 whole entry, looked up, other chains not shown): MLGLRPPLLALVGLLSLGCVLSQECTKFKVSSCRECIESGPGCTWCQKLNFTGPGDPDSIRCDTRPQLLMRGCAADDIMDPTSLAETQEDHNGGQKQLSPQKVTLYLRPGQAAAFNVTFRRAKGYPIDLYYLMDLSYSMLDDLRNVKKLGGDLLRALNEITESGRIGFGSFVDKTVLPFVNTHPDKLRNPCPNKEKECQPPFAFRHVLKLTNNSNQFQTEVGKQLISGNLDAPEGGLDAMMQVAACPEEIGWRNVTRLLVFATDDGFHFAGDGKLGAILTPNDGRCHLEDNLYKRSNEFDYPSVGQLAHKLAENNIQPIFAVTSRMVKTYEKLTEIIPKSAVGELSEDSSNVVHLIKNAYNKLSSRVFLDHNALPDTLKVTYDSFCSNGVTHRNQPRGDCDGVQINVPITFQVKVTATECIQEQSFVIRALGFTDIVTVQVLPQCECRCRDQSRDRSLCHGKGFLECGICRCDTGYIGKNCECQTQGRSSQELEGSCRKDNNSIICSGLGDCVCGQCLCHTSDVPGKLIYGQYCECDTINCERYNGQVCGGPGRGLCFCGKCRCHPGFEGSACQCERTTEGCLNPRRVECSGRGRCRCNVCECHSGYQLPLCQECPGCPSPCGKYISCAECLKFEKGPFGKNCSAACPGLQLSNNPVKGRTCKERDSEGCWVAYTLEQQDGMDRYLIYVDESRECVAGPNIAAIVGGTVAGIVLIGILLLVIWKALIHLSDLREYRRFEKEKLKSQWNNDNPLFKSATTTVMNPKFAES
# Cav3 T inh = inhibitors of human Cav3.2 T-type calcium channel; 4% of 100,000 active; Cav3.2-expressing cells, Fluo-4 calcium fluorescence FDSS; stronger effect = lower value; O95180; B-score at 10 µM;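 active = single-dose well whose peak fluorescence ratio is a statistical outlier from its plate by either plate-standardised score or position-corrected B-score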
# Pyk2 oligo antag = antagonists of human Pyk2 oligomerization. Q14289. Q293 cells, Pyk2 FERM NanoBiT luminescence; stronger effect = lower value. z-score (the deposit names both 25 µM and 10 µM). 0.83% of 99,000 active;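 active = Z-score of -3 or lower, scaled per plate to the spread of control and sample wells; inactive = z-score above -3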;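 also: negative z-score means lost luminescence so less FERM oligomerization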
# CD11b adhes inh = CD11b/CD18-fibrinogen binding inhibition; P05107+P11215; K562 CD11b/CD18 adhesion to fibrinogen, ATPlite luminescence; Mn2+ added to activate the integrin; inhibition, % at 10 µM; 0.54% of 93,000 active;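 active = primary inhibition of 50% or more at 10 µM, then 40% or more on retest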
# MRP1 act = MRP-1 activation. viability increase, % at 10 µM. H69AR cells + doxorubicin, viability rescue, CellTiter-Glo. 0.61% of 140,000 active;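 active = viability gain under doxorubicin at or above a set limit, the compound median plus 3 SD, cut at about 4.7% in these data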;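 also: MRP-1 overexpressing cells given doxorubicin 25 µM after compound pretreatment; 18-22 h compound pretreatment then 72 h with doxorubicin before readout; 0% = doxorubicin-only wells and 100% = vehicle-treated cells without doxorubicin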
# An asterisk follows results filed as active; . = no result shown.
SMILES,MRP reversal,CD11b adhes enh,Cav3 T inh,Pyk2 oligo antag,CD11b adhes inh,MRP1 act
Cc1ccc(NC(=O)CCC(=O)OCC(=O)c2ccc(Oc3ccc([N+](=O)[O-])cc3)cc2)c(C)c1,.,-2,0.0098,1.3,16,-1
Cc1nc2ccccc2n1CC(=O)N/N=C\C=C\c1ccccc1,.,.,0.49,-0.03,.,-3
Cc1cc(C)nc(N(C#N)Cc2cccc3ccccc23)n1,7,5,-5.2*,-2.2,5,-2
O=C(Nc1ccccc1)C1(c2ccccc2)CC1(Cl)Cl (stereo unspecified),.,.,-7.5*,-2,.,-4
COc1ccc(CN2C3CCCC2CC(NC(=O)Nc2cccc(C)c2)C3)cc1 (stereo unspecified),0,.,.,0.14,.,-2
CCN(CC(=O)NC1CCS(=O)(=O)C1)S(=O)(=O)c1ccc(C)c(C)c1 (stereo unspecified),.,.,.,.,.,-2
Cc1ccc(-c2cnc(N)n2C)cc1C,30,4,-0.23,1.7,16,-3
Cc1onc(-c2c(Cl)cccc2Cl)c1C(=O)NCc1cccs1,.,.,.,.,.,-2
Cc1csc(SCC(=O)c2cc(C)n(Cc3cccs3)c2C)n1,13,-8,-4*,0.01,93,-2
Cc1ccc(CNC(=O)C2CCCN(S(=O)(=O)c3c(C)noc3C)C2)cc1 (stereo unspecified),13,-2,0.62,-0.17,-10,-4
Cc1cccc(-c2nc(CS(=O)CC(=O)NCCCSC3CCCCC3)c(C)o2)c1 (stereo unspecified),-11,0,-7.1*,0.46,16,1
Cc1ccc(C(=O)Nn2cnc3scc(-c4cccs4)c3c2=O)c(O)c1,.,-4,-3.5*,-2.3,26,-1
CC(=O)n1cc(-c2ccncc2)c2ccccc21,-5,3,0.24,.,-3,-4
CC(NC(=O)CCCN1C(=O)c2ccccc2C1=O)c1ccc2c(c1)CCCC2 (stereo unspecified),.,3,-4.2*,0.54,-2,-1
Cc1cc(C(=O)Cn2cncn2)c(C)n1CCc1ccc(F)cc1,4,0,0.45,-0.37,-15,-1
COc1ccc(/C=N/NC(=O)c2ccn[nH]2)cc1COc1ccc(F)cc1,.,-4,-0.24,-3.2*,2,-3
O=c1oc2ccccc2cc1NCc1ccccc1O,-18,-2,-5.2*,.,16,-3
COc1ccc(S(=O)(=O)N[C@@H](Cc2ccccc2)C(=O)N2CC[C@@]3(O)CCCC[C@H]3C2)cc1,-2,1,0.38,1.2,-2,-4
Cc1ccc(S(=O)(=O)N/N=C/c2cccn2-c2ccc(Cl)cc2)cc1,.,.,-4.3*,-0.64,.,0
Cc1cc(C(F)(F)F)nn1CC(=O)NNC(=S)Nc1ccc(F)cc1,.,-5,-0.021,0.1,2,-1
COc1ccc(Cc2nnc(Nc3ccc(C)cc3C)[nH]c2=O)cc1,8,2,-0.76,1.2,7,-1
Cc1nn(Cc2ccc(Cl)c(Cl)c2)c(C)c1NC(=O)c1cn(-c2ccccc2)nc1-c1ccccc1,.,-2,-5.1*,-0.85,-4,-3
Cc1c(OCC(=O)OC(C)(C)C)ccc2c3c(c(=O)oc12)CCC3,-10,-5,.,-0.41,-5,5.1*
Nc1nc2n(n1)C(c1cccs1)CC(c1ccc(Br)cc1)N2 (stereo unspecified),21,-2,0.24,-3.2*,4,5.8*
COC(C/C=C\[C@H](O)[C@H](C)OCc1ccccc1)OC,.,.,0.56,.,.,.
SMILES,MRP reversal,CD11b adhes enh,Cav3 T inh,Pyk2 oligo antag,CD11b adhes inh,MRP1 act
C=CCn1c(SCC(=O)c2cccs2)nc2sc(CC)cc2c1=O,-14,1,-1.6,-3.2*,2,0
Cc1ccc(CNC(=O)c2ccc(N3CCCC3=O)cc2)cc1,5,-1,0.63,0.02,-17,0
N#C/C(=C\c1ccc(Sc2ccccc2)o1)c1nc2ccccc2[nH]1,.,.,.,.,.,-1
CC(C)(C)c1ccc(C2(C)NC(=O)N(CC(=O)Nc3ccc4c(c3)OCO4)C2=O)cc1 (stereo unspecified),-46,-1,-5.6*,0.39,9,2
O=C1CC(O)(c2ccccc2)C(c2ccccc2)=C1c1ccccc1 (stereo unspecified),-3,.,-5*,-1.2,.,-5
COC(=O)c1ccc(NC(=S)N2CCN(Cc3cccc(C)c3)CC2)cc1,.,.,-4.4*,0.86,.,1
COc1ccc(NC(=O)CC2C(=O)N(c3ccc(F)cc3)C(=S)N2NC(=O)c2ccccc2)cc1 (stereo unspecified),.,.,.,.,.,6.4*
Cc1ccc(NC(=O)COC(=O)c2ccc3c(c2)NC(=O)C2CCCN32)cc1 (stereo unspecified),20,54,-0.48,0.19,-13,1
O=C(Nc1nc(-c2ccccc2)cs1)C1CCCN(S(=O)(=O)c2ccccc2)C1 (stereo unspecified),-20,0,-3.4,-2,2,-4
CCn1c(C(=O)N2CCC(C(=O)NCc3ccc4c(c3)OCO4)CC2)cc2sccc21,4,2,-5.9*,.,10,-1
Cc1cc(C)c(OCC(=O)Nc2cccc(NC(=O)c3ccco3)c2)c(Br)c1,-17,-5,-4.4*,-2.5,25,-3
N#Cc1nc(COc2ccccc2)oc1N1CCCC1,.,2,.,-0.59,-4,5.0*
C=CCn1c(=O)c2c(C)c(C)sc2n2c(Nc3ccccc3)nnc12,-9,-3,0.84,-3*,-4,-4
COc1ccc(C(=O)COC(=O)[C@H](C)Nc2ccc(C(F)(F)F)cc2[N+](=O)[O-])cc1,-1,41,-1,0.46,-22,0
CCCCn1nnc(NC(=O)c2sc3cc(Cl)ccc3c2Cl)n1,-2,-3,-0.2,-0.45,-9,2
CO/N=C(/CNC(=O)c1ccccc1Cl)c1ccc(Cl)cc1,.,.,.,0.92,.,0
Cc1ccc(C(C)C)c(OCC(=O)Nn2c(C)nc3ccccc3c2=O)c1,-2,-1,-5*,0.49,0,-2
O=C1N/C(=C/c2cccn2-c2ccccc2)C(=O)N1Cc1ccccc1F,.,.,.,.,.,-3
COc1ccc(/C(C#N)=C/c2c(-c3ccc(Cl)cc3)nc3c(C)cccn23)cc1,.,.,-5.8*,-0.47,.,-4
O=C(CN1CCC(n2nnc3cc(F)ccc32)CC1)NC1CC1,-3,-4,0.42,-0.32,-17,-2
Cc1c(N=Cc2c(O)n(Cc3ccco3)c(=O)c3ccccc23)c(=O)n(-c2ccccc2)n1C,-22,-4,-0.29,-1.9,-17,-3
Cc1ccc(N2C(N)=C(C#N)C(c3cccnc3)C3=C2CCCC3=O)cc1 (stereo unspecified),-2,-3,3,-0.47,-4,-4
CCCCCn1c(CN2CCCCC2CC)nc2c1c(=O)n(C)c(=O)n2C (stereo unspecified),23,4,-1.6,.,-50,.
COc1ccccc1N1CCN(CC(=O)c2c(C)[nH]c3cc(C)ccc23)CC1,-20,-2,-4.2*,-1,-6,-4
Cc1ccccc1N1C(=O)c2ccccc2N2C(=O)c3ccccc3C12 (stereo unspecified),-8,0,-4.3*,0.71,0,-4
COc1cc(C)nc(N(Cc2ccccc2)S(=O)(=O)c2ccccc2)n1,9,2,-3.1,-1.6,15,-1
Fc1ccc(C(CCCn2nnc(-c3cccnc3)n2)c2ccc(F)cc2)cc1,-12,-2,-4.2*,-3.7*,44,-5
COc1ccccc1NC(=O)CSc1nnc(-c2ccccc2)o1,6,0,-2.2,.,0,1
